Source: PubChem BioAssay AID2012 (Sanford-Burnham Center for Chemical Genomics, 2009)
Screen size: about 290,000 compounds; about 2,700 (0.93%) were called active. The rule behind the calls is not given here. The full list was thinned out, with actives kept by preference.

Biological target: Eukaryotic translation initiation factor 4H (Homo sapiens) (UniProt Q15056)
Experiment: human eIF4H binding inhibitors, primary screen, translation initiation inhibitor project, biochemical, uHTS, fluorescence polarization (AID 2012);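 note: calls also rest on retests at 20 µM and on dose response follow-up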
Conditions: eIF4H fluorescence polarization binding assay, stronger effect = higher value

Row | Structure (SMILES) | inhibition (at 35 µM) | inhibition (confirmation average, at 20 µM) [%]
1 | COc1ccc(-c2nnc3n2CCCCC3)cc1 | -12.1% (inactive) | –
2 | Cc1cc2ccccc2n1CCC(=O)O | 52.4% (active) | 80.5
3 | Cc1nc2nc(SCC(=O)NCc3ccco3)nn2c(C)c1Cc1ccccc1 | 3.5% (inactive) | –
4 | Cc1ccccc1NC(=O)CCNS(=O)(=O)c1ccc2[nH]c(=O)oc2c1 | -5.4% (inactive) | –
5 | COc1ccc(Cl)cc1NC(=O)CCN1CCOCC1 | -3.3% (inactive) | –
6 | O=C(CN1CCc2cc3c(cc2C1)OCCCO3)Nc1ccccc1 | 4.5% (inactive) | –
7 | Cc1nc(NC(=O)c2ccc3c(c2)OCCO3)ccc1Br | -4.6% (inactive) | –
8 | CCNC(=S)NNC(=O)C1CCN(Cc2ccccc2)CC1 | 1.5% (inactive) | –
9 | NC(=O)CN1CCCC1c1ccc2c(c1)OCCO2 (stereo not given) | 4.2% (inactive) | –
10 | Cc1ccc(OCC(=O)Nc2ccc(C(=O)O)cc2NC(=O)COc2ccc(C)c(C)c2)cc1C | 4.8% (inactive) | –
11 | CCCc1nc(-c2cc3cc(C)ccc3[nH]c2=O)no1 | 2.5% (active) | 79.5
12 | CN(C)S(=O)(=O)c1ccc(N/C=C(\[N+](=O)[O-])S(=O)(=O)c2ccccc2)cc1 | -0.3% (inactive) | –
13 | NC(=O)c1c(NC(=O)CSc2nnc(-c3ccco3)n2N)sc2c1CCCC2 | 65.9% (active) | 96.5
14 | CCn1c(=O)c2ccccc2n(CC(=O)N2CCCc3ccccc32)c1=O | -6.1% (inactive) | –
15 | CC(=O)N(CN1C(=O)C2CC=CCC2C1=O)c1cccc(Cl)c1 (stereo not given) | 26% (inactive) | –
16 | Cc1ccc(C(=O)Nc2nnc(-c3cccs3)s2)cc1C | -2.7% (inactive) | –
17 | COC(=O)[C@@H]1CCCN1C(=O)c1cc(COc2cccc3cccnc23)on1 | 4.3% (inactive) | –
18 | C=CCn1c(=S)[nH]c2scc(-c3ccco3)c2c1=O | 94.1% (active) | –
19 | COc1ccc(-c2nn(-c3ccccc3)cc2/C=C2/SC(=S)N(CCCC(=O)O)C2=O)c(C)c1 | 15.2% (inactive) | –
20 | O=C(CC1CCCCC1)NCc1ccco1 | -6.2% (inactive) | –
21 | COc1ccc(S(=O)(=O)Nc2ccccc2C(=O)N2CCCC2)cc1C | -2.4% (inactive) | –
22 | COc1ccc(-c2c(-c3ccc(OC)cc3O)nc(C)nc2C(F)(F)F)cc1 | -5.5% (inactive) | –
23 | CCOC(=O)c1c(C)[nH]c(C2=NNC(=NC(C)COC)SC2)c1C (stereo not given) | -1.8% (active) | 93.1
24 | COc1ccc(O)c(C(=O)c2cnc3c(c2)c(-c2ccc(F)cc2)c(C#N)c(=O)n3C)c1 | -3.7% (inactive) | –
25 | CC1CCCCN1CCCNc1ccc(C(CC(N)=O)NC(=O)c2ccccc2)cc1[N+](=O)[O-] (stereo not given) | -8.3% (inactive) | –
26 | CN1CCN(C(=O)C(=O)c2cn(CC(=O)N3CCCC3)c3ccccc23)CC1 | -7.2% (inactive) | –
27 | CCc1ccc(-c2nc(SCC(=O)NC3CCCC3)n[nH]2)cc1 | 45.6% (inactive) | –
28 | CCOc1c(OC)cccc1C(=O)NCC1(c2ccccc2)CCCC1 | -6% (inactive) | –
29 | Cc1ccc(-n2c(C)cc(C(=O)CN3C(=O)C(=O)N(C4CCCC4)C3=O)c2C)cc1 | 1.2% (inactive) | –
30 | Cc1ccc(Cc2cnc(N)s2)o1 | 65.8% (active) | 93.7
